A short description of experiment [1]: binders of probe aFSTL3 on microarray, primary screen, stem cell growth factor project, biochemical, small-molecule microarray, fluorescence 635/667 (AID 1064).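 Also: measures binding of the biotinylated anti-FSTL3 antibody to printed compounds.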 The settings on record: higher = more signal.
Experiment [2] in a line: binders from COS7 lysate, DM2A8 probe, primary screen, torsin A project, cell lysate, small-molecule microarray, fluorescence 635/667 (AID 1065). As to conditions: higher = more signal, COS7 lysate expressing mutant human TOR1A.
Experiment [3] can be described thus: binders of probe aFGF2 on microarray, primary screen, stem cell growth factor project, biochemical, small-molecule microarray, fluorescence 635/667 (AID 1067).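 Also: measures binding of biotinylated aFGF2 protein to printed compounds on slides; z-score merges feature fluorescence and signal-to-noise across triplicate slides.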 The settings on record: higher = more signal.
A short description of experiment [4]: binders of probe aFGF10 on microarray, primary screen, stem cell growth factor project, biochemical, small-molecule microarray, fluorescence 635/667 (AID 1071).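 Also: score merges 667 nm spot intensity and signal to noise from triplicate slides.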 The settings on record: higher = more signal.
Experiment [5] deals with Neurogenic locus notch homolog protein 2 (Homo sapiens) (UniProt Q04721). The experiment in a line: Notch2 binders on small-molecule microarrays, primary screen, biochemical, small-molecule microarray, 635 nm fluorescence, stem cell growth factors (AID 1073). As to conditions: Notch2 binding, higher = more signal.
Sequence of Neurogenic locus notch homolog protein 2 (Homo sapiens) (Q04721 whole entry, looked up, canonical isoform): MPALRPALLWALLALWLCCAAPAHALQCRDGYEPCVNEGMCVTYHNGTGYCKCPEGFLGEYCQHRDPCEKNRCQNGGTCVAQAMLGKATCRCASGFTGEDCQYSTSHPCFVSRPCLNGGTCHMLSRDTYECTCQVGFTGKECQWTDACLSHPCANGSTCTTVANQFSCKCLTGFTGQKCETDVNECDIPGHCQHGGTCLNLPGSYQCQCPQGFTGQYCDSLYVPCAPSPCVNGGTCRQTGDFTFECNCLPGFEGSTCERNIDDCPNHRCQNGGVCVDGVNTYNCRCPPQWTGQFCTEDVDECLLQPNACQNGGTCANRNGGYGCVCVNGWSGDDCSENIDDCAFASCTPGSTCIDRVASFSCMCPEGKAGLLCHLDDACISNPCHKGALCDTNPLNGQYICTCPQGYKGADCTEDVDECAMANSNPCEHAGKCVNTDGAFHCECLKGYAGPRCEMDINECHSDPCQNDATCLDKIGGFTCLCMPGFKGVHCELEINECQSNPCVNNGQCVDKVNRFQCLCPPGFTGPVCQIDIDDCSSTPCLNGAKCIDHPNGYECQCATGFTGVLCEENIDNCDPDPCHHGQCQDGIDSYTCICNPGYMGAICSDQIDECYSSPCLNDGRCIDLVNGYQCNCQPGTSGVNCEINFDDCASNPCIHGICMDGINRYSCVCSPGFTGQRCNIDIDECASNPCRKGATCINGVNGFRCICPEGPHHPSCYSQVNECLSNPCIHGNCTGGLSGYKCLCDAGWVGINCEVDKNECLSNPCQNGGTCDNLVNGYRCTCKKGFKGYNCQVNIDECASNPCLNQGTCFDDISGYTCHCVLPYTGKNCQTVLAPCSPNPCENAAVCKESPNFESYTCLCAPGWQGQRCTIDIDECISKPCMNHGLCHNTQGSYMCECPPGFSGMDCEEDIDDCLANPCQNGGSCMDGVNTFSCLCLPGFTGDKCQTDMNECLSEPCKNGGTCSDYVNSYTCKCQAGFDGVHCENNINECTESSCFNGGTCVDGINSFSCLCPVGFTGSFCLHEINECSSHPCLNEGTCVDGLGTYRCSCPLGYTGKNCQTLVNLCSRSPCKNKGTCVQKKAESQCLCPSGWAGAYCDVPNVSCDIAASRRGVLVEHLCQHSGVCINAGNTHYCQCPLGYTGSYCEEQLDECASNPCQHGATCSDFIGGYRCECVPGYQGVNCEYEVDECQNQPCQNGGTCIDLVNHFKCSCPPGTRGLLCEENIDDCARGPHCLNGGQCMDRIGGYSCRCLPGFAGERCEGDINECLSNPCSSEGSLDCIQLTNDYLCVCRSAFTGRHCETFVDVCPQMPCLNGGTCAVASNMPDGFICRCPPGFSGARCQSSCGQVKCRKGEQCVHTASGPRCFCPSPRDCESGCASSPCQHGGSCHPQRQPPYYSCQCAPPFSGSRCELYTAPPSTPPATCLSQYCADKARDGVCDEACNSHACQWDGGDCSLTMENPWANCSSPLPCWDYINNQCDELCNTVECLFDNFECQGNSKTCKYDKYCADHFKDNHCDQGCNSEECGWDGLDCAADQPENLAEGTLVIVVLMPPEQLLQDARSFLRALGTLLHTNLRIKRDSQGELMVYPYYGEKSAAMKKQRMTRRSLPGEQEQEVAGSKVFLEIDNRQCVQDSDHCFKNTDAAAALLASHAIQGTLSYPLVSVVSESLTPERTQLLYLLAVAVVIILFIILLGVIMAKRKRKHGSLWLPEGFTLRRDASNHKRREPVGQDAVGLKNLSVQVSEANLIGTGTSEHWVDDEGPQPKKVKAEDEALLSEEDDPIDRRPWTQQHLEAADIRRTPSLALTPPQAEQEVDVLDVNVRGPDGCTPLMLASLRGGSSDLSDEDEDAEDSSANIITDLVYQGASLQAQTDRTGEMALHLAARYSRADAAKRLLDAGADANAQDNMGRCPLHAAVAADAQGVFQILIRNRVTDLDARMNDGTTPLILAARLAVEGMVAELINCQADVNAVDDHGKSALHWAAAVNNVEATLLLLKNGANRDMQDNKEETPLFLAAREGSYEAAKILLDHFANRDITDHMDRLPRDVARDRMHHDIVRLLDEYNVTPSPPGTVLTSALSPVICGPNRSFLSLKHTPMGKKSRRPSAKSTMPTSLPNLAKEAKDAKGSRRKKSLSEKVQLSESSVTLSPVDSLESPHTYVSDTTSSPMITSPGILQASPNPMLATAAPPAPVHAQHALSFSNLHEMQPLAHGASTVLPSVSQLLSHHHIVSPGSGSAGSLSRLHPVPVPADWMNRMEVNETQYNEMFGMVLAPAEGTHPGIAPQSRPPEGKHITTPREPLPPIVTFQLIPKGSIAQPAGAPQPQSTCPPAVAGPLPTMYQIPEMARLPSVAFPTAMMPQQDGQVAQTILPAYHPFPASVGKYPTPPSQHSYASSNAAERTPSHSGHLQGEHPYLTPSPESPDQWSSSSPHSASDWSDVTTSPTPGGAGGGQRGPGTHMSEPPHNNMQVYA
Experiment [6] deals with Pro-neuregulin-1, membrane-bound isoform (Homo sapiens) (UniProt Q02297). The experiment in a line: NRG1 binders on small-molecule microarrays, primary screen, psychiatric disease protein project, biochemical, small-molecule microarray, fluorescence 635/667 (AID 1075).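 Also: score combines 667 nm spot fluorescence with signal to noise.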 The settings on record: NRG1 binding, 635 nm fluorescence, higher = more signal.
The subject of experiment [7] is Neuregulin-1 EGF-like domain. The experiment in a line: binders of neuregulin-1 EGF-like domain, primary screen, biochemical, small-molecule microarray, 635 nm fluorescence (AID 1081).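 Also: binding of the protein to compounds printed on small-molecule microarray slides.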 The settings on record: small-molecule microarray binding, higher = more signal.
Experiment [8] is described as follows: FRG1 promoter luciferase signal modulators, primary screen, FRG1 inhibition for FSHD, cell-based, C2C12 myotubes, firefly/Renilla luciferase, luminescence (AID 1084). The settings on record: higher = more signal, called active from +8 up or from −8 down.
The nature of experiment [9]: binders of probe aFST on microarray, primary screen, stem cell growth factor project, biochemical, small-molecule microarray, fluorescence 635/667 (AID 1086).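 Also: score merges 667 nm fluorescence with signal-to-noise of each printed compound spot.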 The settings on record: higher = more signal.
Experiment [10] is described as follows: binders of probe aHhip on microarray, primary screen, stem cell growth factor project, biochemical, small-molecule microarray, fluorescence 635/667 (AID 1087).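 Also: score merges spot fluorescence at 667nm with spot signal to noise ratio.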 The settings on record: higher = more signal.
The test system of experiment [11] is PRMT1 (protein arginine N-methyltransferase 1). Put plainly: PRMT1 binders on small-molecule microarrays, primary screen, biochemical, small-molecule microarray, 635 nm fluorescence (AID 1088).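 Also: binding of Prmt1 protein to compounds spotted on small-molecule microarray slides.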 The settings on record: small-molecule microarray binding, higher = more signal.
The nature of experiment [12]: yeast growth modulation, basal conditions, primary screen, YJM789 clinical isolate, OD600, 24 h (AID 1089).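 Also: growth of clinical yeast isolate S. cerevisiae YJM 789 seeded 1000 cells per well; test concentration not given here.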 The settings on record: S. cerevisiae YJM789 growth, higher = more signal, called active from +8 up or from −8 down.
Experiment [13] is described as follows: fission yeast growth modulation, primary screen, strain 972, OD600, 24 h, no modulator (AID 1090).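 Also: basal condition with compound alone and no growth modifier present; test concentration not given here.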 As to conditions: S. pombe 972 growth, higher = more signal, called active from +8 up or from −8 down.
Experiment [14] can be described thus: S. cerevisiae growth modulation with rapamycin, primary screen, strain BY4716, OD600, 96 h (AID 1091). Also: test concentration not given here. As to conditions: higher = more signal, called active from +8 up or from −8 down.
In experiment [15] the target is Torsin-1A-interacting protein 2 (Homo sapiens) (UniProt Q8NFQ8). The experiment in a line: LULL1 binders on small-molecule microarray, primary screen, cell lysate, human LULL1 lysate, 635/667 nm fluorescence (AID 1092).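 Also: probe is lysate of COS7 cells overexpressing human LULL1; score merges per-feature 667 nm fluorescence with signal-to-noise.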 The settings on record: hLULL1 lysate binding, 635 nm fluorescence, higher = more signal.
Experiment [16] is described as follows: E. coli growth modulation, two-sided OD650, primary screen, E. coli filamentation project, strain DRC41, 24 h (AID 1093).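 Also: MC1000 strain lacking acrAB efflux and sulA so SOS filamentation is blocked; test concentration not given here.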 As to conditions: OD650, 24 h, higher = more signal, called active from +8 up or from −8 down.
A short description of experiment [17]: small-molecule microarray binders of probe aLefty2, primary screen, biochemical, biotinylated probe, 635/667 nm fluorescence (AID 1094).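 Also: score merges spot fluorescence near 667 nm with spot signal-to-noise ratio.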 The settings on record: higher = more signal.
Experiment [18] concerns Noggin (protein binding on small-molecule microarray). The experiment in a line: Noggin binders on small-molecule microarray, primary screen, biochemical, 635/667 nm fluorescence (AID 1095).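 Also: score merges 667 nm feature fluorescence with signal to noise over triplicate slides.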 The settings on record: 635 nm fluorescence, higher = more signal.
For experiment [19], the target named is Neurogenic locus notch homolog protein 3 (Homo sapiens) (UniProt Q9UM47). Put plainly: NOTCH3 binders on small-molecule microarray, primary screen, biochemical, 635/667 nm fluorescence (AID 1096). As to conditions: NOTCH3 binding, 635 nm fluorescence, higher = more signal.
Sequence of Neurogenic locus notch homolog protein 3 (Homo sapiens) (Q9UM47 whole entry, looked up): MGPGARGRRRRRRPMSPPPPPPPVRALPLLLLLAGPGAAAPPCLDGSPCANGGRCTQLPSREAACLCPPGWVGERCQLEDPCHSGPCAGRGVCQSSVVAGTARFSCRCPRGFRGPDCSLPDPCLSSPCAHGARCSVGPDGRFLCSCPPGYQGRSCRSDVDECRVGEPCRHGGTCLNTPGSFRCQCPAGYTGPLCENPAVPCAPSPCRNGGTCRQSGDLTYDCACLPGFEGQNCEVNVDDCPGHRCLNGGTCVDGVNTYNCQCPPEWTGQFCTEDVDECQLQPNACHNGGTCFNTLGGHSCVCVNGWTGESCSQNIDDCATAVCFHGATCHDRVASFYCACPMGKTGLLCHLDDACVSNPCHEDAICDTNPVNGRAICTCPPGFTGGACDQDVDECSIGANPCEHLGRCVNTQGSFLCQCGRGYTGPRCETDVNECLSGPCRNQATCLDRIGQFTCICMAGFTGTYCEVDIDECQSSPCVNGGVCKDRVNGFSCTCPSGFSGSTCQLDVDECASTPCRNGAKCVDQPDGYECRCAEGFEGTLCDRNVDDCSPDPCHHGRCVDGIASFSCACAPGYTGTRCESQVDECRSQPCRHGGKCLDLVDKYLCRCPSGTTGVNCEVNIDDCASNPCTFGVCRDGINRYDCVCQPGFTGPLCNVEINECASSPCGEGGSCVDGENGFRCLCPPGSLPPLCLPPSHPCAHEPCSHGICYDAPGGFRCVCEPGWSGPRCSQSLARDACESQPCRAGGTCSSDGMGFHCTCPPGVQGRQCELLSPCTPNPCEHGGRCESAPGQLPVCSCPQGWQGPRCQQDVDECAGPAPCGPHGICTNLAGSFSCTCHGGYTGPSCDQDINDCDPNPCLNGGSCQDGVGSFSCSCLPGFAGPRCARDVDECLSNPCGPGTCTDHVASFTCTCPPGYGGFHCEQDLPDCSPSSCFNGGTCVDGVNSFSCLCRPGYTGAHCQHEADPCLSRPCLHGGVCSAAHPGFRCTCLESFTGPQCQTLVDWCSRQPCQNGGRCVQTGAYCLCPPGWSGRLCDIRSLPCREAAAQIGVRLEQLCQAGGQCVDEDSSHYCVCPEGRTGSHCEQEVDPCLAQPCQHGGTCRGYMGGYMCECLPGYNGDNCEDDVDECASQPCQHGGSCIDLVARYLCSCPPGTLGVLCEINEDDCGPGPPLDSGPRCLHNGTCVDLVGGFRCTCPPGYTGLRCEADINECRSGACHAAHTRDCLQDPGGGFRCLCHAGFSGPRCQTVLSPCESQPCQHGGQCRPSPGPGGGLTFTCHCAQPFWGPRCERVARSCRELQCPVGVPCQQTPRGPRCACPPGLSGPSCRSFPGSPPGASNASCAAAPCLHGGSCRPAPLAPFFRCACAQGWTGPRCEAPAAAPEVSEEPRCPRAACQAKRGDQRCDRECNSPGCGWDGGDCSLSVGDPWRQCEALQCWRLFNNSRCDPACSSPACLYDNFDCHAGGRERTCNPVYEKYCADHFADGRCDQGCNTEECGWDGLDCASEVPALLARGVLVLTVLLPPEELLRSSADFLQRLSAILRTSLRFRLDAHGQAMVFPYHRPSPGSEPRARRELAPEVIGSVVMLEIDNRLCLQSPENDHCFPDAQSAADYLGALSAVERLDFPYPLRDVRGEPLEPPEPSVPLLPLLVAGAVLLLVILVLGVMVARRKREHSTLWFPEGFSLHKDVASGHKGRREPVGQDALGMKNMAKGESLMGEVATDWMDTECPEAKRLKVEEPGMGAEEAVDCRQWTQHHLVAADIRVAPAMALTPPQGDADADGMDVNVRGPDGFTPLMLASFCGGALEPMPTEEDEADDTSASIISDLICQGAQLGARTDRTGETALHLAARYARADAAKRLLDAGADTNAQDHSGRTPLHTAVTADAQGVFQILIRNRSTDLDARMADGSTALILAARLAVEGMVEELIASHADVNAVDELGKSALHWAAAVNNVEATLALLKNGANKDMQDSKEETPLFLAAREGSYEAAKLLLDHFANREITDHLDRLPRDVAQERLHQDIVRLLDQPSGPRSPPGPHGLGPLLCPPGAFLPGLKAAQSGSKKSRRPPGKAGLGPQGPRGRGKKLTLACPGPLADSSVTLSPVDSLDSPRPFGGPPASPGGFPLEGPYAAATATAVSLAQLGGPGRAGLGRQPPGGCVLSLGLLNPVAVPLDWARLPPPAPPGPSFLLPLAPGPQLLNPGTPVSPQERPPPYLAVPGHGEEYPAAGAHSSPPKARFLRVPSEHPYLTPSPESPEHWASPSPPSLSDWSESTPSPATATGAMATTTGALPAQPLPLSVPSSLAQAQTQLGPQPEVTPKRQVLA
A short description of experiment [20]: small-molecule microarray binders of probe aEGFR, primary screen, biochemical, biotinylated probe, 635/667 nm fluorescence (AID 1097).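 Also: probe is a biotinylated anti-EGFR antibody binding compounds printed on slides; score combines fluorescence near 667 nm and signal to noise of each spot.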 The settings on record: higher = more signal.

Values joined by “and” are separate entries in the source; they are usually repeats but may differ in a detail not shown here. Identical values can stand only once. Active and inactive are the calls of the source.

Regarding `C=CCN(Cc1ccccc1)C(=O)C1N(C(C)(C)CO)C(=O)C2C(C(=O)O)C3C=CC21O3` (stereo not given), the composite z-score in experiment [1] was 0.666 and 0.391; in experiment [2] it was 2.08 and -1.13; in experiment [3], -0.206 and 0.511; in experiment [4] it was -2.12 and -0.387; in experiment [5] it was -2.15 and -1.36; in experiment [6], -1 and -0.987. In addition, the composite z-score in [7] is -0.372 and 0.11; in experiment [9], -0.847 and -1.28; in experiment [10] it was -0.274 and -0.169; in experiment [11], -1.67 and -1.32; in [15], -0.696 and -1.91; in [17], -0.0563 and -0.136. For the same compound, the composite z-score was -2.68 and -1.76 in experiment [18]; -1.46 and -1.43 in [19]; -0.25 and -0.242 in [20]. Further, the z-score is 0.551 (inactive) and 0.312 (inactive) in experiment [8]; -0.421 (inactive) and -0.475 (inactive) in experiment [12]; -0.369 (inactive) and -0.243 (inactive) in experiment [13]; -0.13 (inactive) and -0.429 (inactive) in experiment [14]; -0.333 (inactive) and 1.73 (inactive) in experiment [16].

In the case of `CO[C@H]1COC(=O)CC=C[C@H](C)[C@H](OC)COC(=O)[C@@H](C)COC(=O)CC=C[C@@H]1C`, the composite z-score is -0.62 and -0.66 in experiment [1]; 0.767 and 1.26 in experiment [2]; -0.14 and -0.143 in experiment [3]; -0.0016 and 0.149 in experiment [4]; -0.178 and 0.182 in [5]; -0.73 and -0.518 in experiment [6]. In addition, the composite z-score is -0.104 and 0.0825 in experiment [7]; -0.0446 and -0.0435 in [9]; -0.261 and -0.0645 in experiment [10]; 0.65 and 1.07 in experiment [11]; -0.0624 and -0.0356 in experiment [15]; -0.177 and -0.239 in [17]. The composite z-score in experiment [18] is 0.74 and 1.2; in [19] it was 0.327 and 0.287; in experiment [20], -0.143 and -0.103. Also, the z-score was -0.407 (inactive) and -1.3 (inactive) in experiment [8]; -0.23 (inactive) and -0.132 (inactive) in experiment [12]; -0.121 (inactive) and -1.49 (inactive) in experiment [13]; -0.324 (inactive) and -0.586 (inactive) in experiment [14]; 0.432 (inactive) and 0.839 (inactive) in experiment [16].

As to `COC(=O)C1=C(C)N(Cc2ccccc2)C2=C(C(C)=O)[C@H](c3ccccc3)[C@@](O)(C(=O)OC)C(=O)N2[C@@H]1c1ccccc1`, the composite z-score in experiment [1] was -0.449 and -0.481; in [2], 0.468 and -0.61; in experiment [3], -0.129 and -0.139; in experiment [4], 0.778 and -0.338; in experiment [5], 0.691 and 0.083; in experiment [6] it was 0.595 and -0.445. Also, the composite z-score is 1.18 and -1.44 in experiment [7]; 0.277 and -0.201 in [9]; 0.0515 and -0.281 in [10]; 1.09 and -0.374 in experiment [11]; 0.72 and -0.756 in [15]; -0.0873 and -0.254 in [17]. In addition, the composite z-score was 0.409 and 0.203 in [18]; 1.13 and -0.352 in [19]; 0.0729 and -0.118 in experiment [20]. Further, the z-score in experiment [8] was -2.61 (inactive) and -1.77 (inactive); in [12], 0.0482 (inactive) and -3.34 (inactive); in experiment [13] it was -4.6 (inactive) and -4.09 (inactive); in [14] it was -0.873 (inactive) and -2.14 (inactive); in experiment [16] it was -0.0134 (inactive) and -0.274 (inactive).

With `CC(=O)OC[C@H]1O[C@H](C#CC(C)(C)C)C=C[C@@H]1OC(C)=O`, the composite z-score in experiment [1] was -0.358; in experiment [2], -0.159; in experiment [3], -0.126; in [4], 0.039; in experiment [5], 1.01; in experiment [6], 1.38. In addition, the composite z-score was 1.25 in [7]; 0.454 in [9]; 0.164 in [10]; 0.975 in experiment [11]; 1.3 in experiment [15]; -0.177 in experiment [17]. Further, the composite z-score amounted to 0.369 in experiment [18], 0.695 in [19] and 0.0168 in experiment [20]. The z-score in [8] is -0.259 (inactive); in experiment [12], -0.0789 (inactive); in experiment [13], -1.48 (inactive); in [14], -0.589 (inactive); in experiment [16] it was 0.459 (inactive).

Regarding `O=C1[C@H]2[C@H]3[C@H](O)[C@H](O)CC(=NOCc4ccccc4)[C@H]3CC[C@H]2C(=O)N1Cc1ccccc1`, the composite z-score in experiment [1] was -0.51; in [2] it was 0.887; in experiment [3] it was -0.109; in [4], 0.186; in experiment [5], 0.189; in [6], -0.226. In addition, the composite z-score was -0.263 in [7]; 0.223 in [9]; -0.274 in experiment [10]; -1 in experiment [11]; -0.336 in experiment [15]; -0.234 in experiment [17]. Besides, the composite z-score is 0.439 in experiment [18], 0.273 in [19] and -0.126 in [20]. Moreover, the z-score in [8] was 0.224 (inactive); in [12], -2.04 (inactive); in [13] it was -2.07 (inactive); in [14], -1.04 (inactive); in experiment [16], 0.582 (inactive).

For the compound `CCOC(=O)NN=C1C[C@@H](O)[C@@H](O)[C@@H]2[C@@H]3C(=O)N(Cc4ccccc4)C(=O)[C@@H]3CC[C@@H]12`, the composite z-score in experiment [1] was -0.629; in [2], 0.0854; in experiment [3], -0.202; in [4] it was 0.295; in experiment [5], 0.388; in [6], 0.318. Moreover, the composite z-score in experiment [7] is -0.026; in [9] it was -0.0089; in experiment [10], -0.0391; in experiment [11], 0.249; in experiment [15], -0.572; in experiment [17], -0.217. The composite z-score was 0.406 in [18], 0.639 in experiment [19] and -0.282 in experiment [20]. Besides, the z-score in experiment [8] is -0.0833 (inactive); in experiment [12] it was 0.872 (inactive); in experiment [13] it was 0.117 (inactive); in experiment [14] it was 0.552 (inactive); in [16], -1.68 (inactive).

Consider `COC(=O)C1=C(C)N(Cc2ccccc2)[C@]23O[C@](C(=O)OC)(C(=O)N2[C@@H]1c1ccccc1)[C@@H](c1ccccc1)[C@@H]3C(=O)c1ccccc1`, for which the composite z-score is -0.139 and -0.413 in [1]; 0.458 and -0.235 in [2]; -0.0716 and -0.0931 in experiment [3]; 0.236 and 0.391 in experiment [4]; 0.789 and 0.499 in experiment [5]; 0.489 and -0.621 in experiment [6]. For the same compound, the composite z-score is 0.428 and 0.602 in experiment [7]; 0.398 and 0.155 in experiment [9]; -0.132 and -0.226 in experiment [10]; 0.618 and 0.917 in experiment [11]; 0.869 and 0.031 in experiment [15]; -0.185 and 0.0062 in experiment [17]. For the same compound, the composite z-score in [18] is 0.115 and 0.974; in experiment [19] it was 0.58 and 0.216; in experiment [20], 0.0557 and -0.0428. Also, the z-score in experiment [8] was -0.0163 (inactive) and 0.21 (inactive); in experiment [12], -1.15 (inactive) and -0.583 (inactive); in experiment [13] it was -3.18 (inactive) and -1.19 (inactive); in experiment [14], -1.82 (inactive) and -0.776 (inactive); in experiment [16], -0.0517 (inactive) and 0.951 (inactive).

The values are drawn from PubChem BioAssay.
